# Assay results: PubChem BioAssay AID463173 (ICCB-Longwood Screening Facility, Harvard Medical School, 2010)
# Hit rate of the full screen: of about 52,000 compounds, about 1,700 (3.3%) were called active. What follows is part of a selection rich in actives, with near analogues and random picks from the rest. Values without a mark were called inactive. No stated cut-off is given here; in the data, active means survival mostly below about 52% (no sharp cut-off); inactive means mostly above about 56%.
# Test system: Wild type
# Test: growth inhibition of S. aureus wild type versus tarO mutant, primary screen, teichoic acid synthesis inhibitors, RN4220, OD600 (AID 463173)
# Details: S. aureus RN4220 wild type/DeltatarO growth, OD600, 18 h, active compounds read low, screened at 18.75 µg/mL (by protocol)
row,SMILES,survival
1,COc1cccc(-c2nc(CS(=O)(=O)CC(=O)NCCc3ccc(Cl)cc3)c(C)o2)c1,78%
2,Cc1cc(S(=O)(=O)C(CNC(=O)COc2ccccc2)c2cccs2)ccc1F (stereo not drawn),153%
3,Cc1ccc(OCC(=O)Nc2ccc(S(=O)(=O)Nc3ncccn3)cc2)c(C(C)(C)C)c1,64%
4,CCc1cc(=O)[nH]c(SCc2nc(-c3ccccc3)no2)n1,87%
5,CCN(CC)CCCNC(=O)c1nn(-c2ccc(OC)c(Cl)c2)c(=O)c2c1c1ccccc1n2C,80%
6,Cc1ccc(OCc2nnc(-c3ccccc3)o2)cc1,77%
7,CCc1cccc(NC(=O)c2nc(-c3ccncc3)no2)c1,101%
8,Cc1ccc(C)c(OCCn2c(C3CC(=O)N(Cc4ccc(F)cc4)C3)nc3ccccc32)c1 (stereo not drawn),-16% (active)
9,N#C/C(=C\c1ccc(-c2ccc(F)cc2F)o1)c1nc2ccccc2[nH]1,38%
10,CC(C)NC(=O)c1nc2ccccc2s1,120%
11,COc1cc(C(=O)Nc2ccc3nc(SCc4ccc(C)cc4)sc3c2)cc(OC)c1OC,113%
12,CCC(C)Cn1c(/C=C/c2ccccc2)nc2ccccc21 (stereo not drawn),1% (active)
13,CCN(CC)C(=O)Cn1cc(/C=C(\C#N)C(N)=O)c2ccccc21,124%
14,CCS(=O)(=O)c1ccccc1C(=O)N(Cc1cccnc1)c1nc2cc(C)c(C)cc2s1,118%
15,CCOC(=O)C(CC)Sc1ncnc2sc3c(c12)CCCC3 (stereo not drawn),-3% (active)
16,COc1ccc(CNC(=O)C2CCCCN2S(=O)(=O)c2ccc(F)cc2)cc1 (stereo not drawn),87%
17,CC(C)OCCCNC(=O)c1ccc(Cn2c(=O)c3cccn3c3cccnc32)cc1,111%
18,COc1ccc(C(=O)Nc2ccccc2-c2nc3ccccc3s2)cc1OC,-6% (active)
19,Cc1cc(C)c(S(=O)(=O)NCC(c2ccco2)N2CCN(c3ccccc3)CC2)c(C)c1 (stereo not drawn),85%
20,O=c1[nH]cc(COCC(F)(F)C(F)F)c(=O)[nH]1,111%
21,Cc1ccc(Nc2sc(C(=O)c3ccccc3)c(N)c2C(=O)NC(C)C)cc1,78%
22,Cc1ccc(NC(=O)CSc2nnc(C)n3c2cc2sccc23)c(C)c1,84%
23,CC(C)OCCCNC(=O)CN1C(=O)COc2ccc(S(=O)(=O)N3CCCCCC3)cc21,98%
24,O=C1C(=O)N(C2CCN(C(=O)c3cccc(Cl)c3)CC2)CCN1Cc1ccc(F)cc1,77%

row,SMILES,survival
1,COc1ccc(Nc2nc(-c3ccccc3F)nc3ccccc23)cc1OC,71%
2,O=C(CCCCCn1c(=O)c2sccc2n(Cc2ccc(Cl)cc2)c1=O)NCc1ccc2c(c1)OCO2,86%
3,O=C1CC(c2ccc(Br)cc2)c2c(ccc3ccccc23)N1 (stereo not drawn),39%
4,COc1ccc(Nc2oc(/C=C/c3cc(OC)c(OC)c(OC)c3)nc2C#N)cc1,78%
5,O=C(CSC1=Nc2ccccc2N=C(c2ccc(F)cc2)C1)Nc1ccc(Cl)cc1,92%
6,CCOc1ccc(-n2nc(CO)c(C(=O)NCC(C)O)n2)cc1 (stereo not drawn),81%
7,CCOC(=O)c1cc(S(=O)(=O)N2CCN(c3ccccc3F)CC2)[nH]n1,-6% (active)
8,CC(C)Oc1ccc(CNC(=O)Cc2ccc(NC(=O)N3CCSc4ncccc43)cc2)cc1,73%
9,O=C(COc1ccccc1)OCc1cc(=O)n2nc(-c3cccs3)sc2n1,75%
10,COc1cccc2sc(N3CCN(C(=O)CCS(=O)(=O)c4ccc(F)cc4)CC3)nc12,87%
11,CCS(=O)(=O)N1CCN(Cc2ccccc2)CC1,119%
12,CC(C)c1ccc(C(=O)Nc2cccc3cccnc23)cc1,-3% (active)
13,CCOC(=O)c1ccc(CN(Cc2ccccc2)S(=O)(=O)c2ccc(Cl)cc2)cc1,0% (active)
14,CCc1cc(=O)[nH]c(SCc2nc(-c3cccc(Cl)c3)no2)n1,22%
15,COc1ccc(N2CCN(C(CNC(=O)CC(C)C)c3ccc4c(c3)OCO4)CC2)cc1 (stereo not drawn),83%
16,COC(=O)C(NC(=O)CCc1c(C)nc2cc(-c3cccc(F)c3)nn2c1C)C(C)C (stereo not drawn),80%
17,CCOc1ccc(S(=O)(=O)NCC(c2ccco2)S(=O)(=O)c2ccc(F)cc2)cc1 (stereo not drawn),90%
18,COc1ccc(-c2noc(-c3cccc(OC)c3OC)n2)cc1,-3% (active)
19,COc1ccc(CNC(=O)c2cc(=O)[nH]c3ccc(S(=O)(=O)N4CCCC4)cc23)c(OC)c1,60%
20,COC(=O)c1ccc(NC(=O)CN2C(=O)c3cccc4cccc2c34)cc1,85%
21,Oc1c(C(c2ccccc2Cl)N2CCOCC2)sc2nc(-c3ccco3)nn12 (stereo not drawn),-2% (active)
22,Cc1oc(-c2ccc(C(=O)Nc3cccc(C(F)(F)F)c3)cc2)nc1CSc1ccccc1,57%
23,COc1ccc(CNC(=O)C(C(C)C)N2Cc3ccccc3C2=O)cc1 (stereo not drawn),-6% (active)
24,COC(=O)C1(C)NC(c2ccccc2C)C2C(=O)N(C)C(=O)C21 (stereo not drawn),98%

row,SMILES,survival
1,CCOC(=O)c1cc(-c2ccccc2)n(CCC(=O)NCCc2ccccc2)c1C,-2% (active)
2,CCOc1ccc(NCc2n[nH]c(=S)n2-c2ccc(C)cc2)cc1,122%
3,Cc1ccn2c(Nc3ccccc3C)c(-c3cccnc3)nc2c1,71%
4,O=Nc1c(O)n2c3c(cccc13)CCC2,124%
5,Cc1nc2ccn(Cc3cccs3)c(=O)c2cc1C(=O)NCc1ccccc1,73%
6,Cc1cc(C(=O)Nc2cccc(C)c2C)c2c(C)nn(-c3cccc(F)c3)c2n1,73%
7,COc1ccc(CNC(=O)CSc2c3c(nc4ccc(Cl)cc24)CCCC3)cc1,76%
8,CCOC(=O)c1ccc(N2C(=O)c3n[nH]c(-c4ccco4)c3C2c2ccc(F)cc2)cc1 (stereo not drawn),9% (active)
9,Cc1ccc(-c2cc3nc(-c4ccccc4)cc(C(F)(F)F)n3n2)cc1,80%
10,CCOC(=O)C1CCCN(c2c(C(=O)c3ccccc3)cnc3ccc(F)cc23)C1 (stereo not drawn),22%
11,Cc1ccc(NC(=O)c2nc(S(=O)(=O)Cc3cccc(C)c3)ncc2Cl)cc1,-1% (active)
12,Cc1cccc(CNC(=O)C2CCC(CNS(=O)(=O)c3ccc4c(c3)CCCC(=O)N4)CC2)c1 (stereo not drawn),65%
13,CCOc1ccc(Nc2nc(N)c(C(=O)c3ccccc3Cl)s2)cc1,-2% (active)
14,Cc1cc(SCC(=O)Nc2nsc(-c3ccc(C(C)(C)C)cc3)n2)nc2ccccc12,7% (active)
15,CCc1nnc(SCc2c(F)cccc2Cl)c2cc3sccc3n12,88%
16,COCCNC(=O)c1cc(-c2cccc(Cl)c2)on1,136%
17,O=C(Nc1ccc(F)c(F)c1)c1cc(S(=O)(=O)NC2CCCCCC2)ccc1F,53%
18,COc1ccc(N2CCN(S(=O)(=O)c3cc(Br)cc4c3N(C(=O)C3CC3)CC4)CC2)cc1,90%
19,CCOC(=O)c1c(C)n(-c2ccccc2)c2ccc(OC(=O)c3ccccc3)cc12,0% (active)
20,Cc1nc(SCC(N)=O)c2c3c(sc2n1)CCCC3,90%
21,Cc1ccc(OCC(=O)Nc2ccc3nc(SCCOc4ccccc4)sc3c2)cc1,99%
22,COc1ccc(N2CCN(C(c3ccccc3)c3nnc(-c4ccccc4Cl)o3)CC2)cc1 (stereo not drawn),22%
23,CCOc1cc(C(=O)Nc2ccc3nc(N4CCN(C)CC4)cc(C)c3c2)cc(OCC)c1OCC,134%
24,COc1cccc(Nc2sc(C(=O)c3ccc(F)cc3)c(N)c2C(=O)NCc2ccc(C)cc2)c1,63%

row,SMILES,survival
1,CC1CCN(S(=O)(=O)c2ccc3c(ccc(=O)n3CC(=O)Nc3ccc(C(C)C)cc3)c2)CC1,-2% (active)
2,O=C(Nc1cccc(Cl)c1)C(Cc1ccccc1)n1cccc1 (stereo not drawn),8% (active)
3,COc1ccc(OC(C)C(=O)NCc2nc(-c3cccc(C)c3)no2)cc1 (stereo not drawn),87%
4,Cc1oc(-c2ccccc2)nc1Cn1c(=O)cc(-c2ccccc2)c2c(C)nn(C)c21,76%
5,CCCN(C(=O)Cc1nc(-c2ccc(OC)cc2)no1)c1ccccc1C,87%
6,COc1ccc(OC)c(NC(=O)c2sc3nc4c(cc3c2N)CCCCCC4)c1,70%
7,O=C(NCCc1ccc(Cl)cc1)c1ccc2nc(CCc3ccccc3)oc2c1,59%
8,Cc1ccc2nc(-c3ccccc3O)c(Nc3ccccc3C)n2c1,79%
9,CC(C)Oc1ccc(CNC(=O)c2sc3ncccc3c2-n2cccc2)cc1,64%
10,O=C(Cn1c2ncccc2c(=O)n1-c1ccccc1)NCc1ccccc1,80%
11,N#Cc1ccc(CSc2nnc(-c3ccc(Br)cc3)o2)cc1,74%
12,COc1ccccc1CNC(=O)c1cc2c(-c3ccc(Cl)cc3)nn(C)c2s1,151%
13,Cc1cccc(N2CCN(c3nc4ccccc4c4nnc(C)n34)CC2)c1C,98%
14,Cc1cc2n(n1)C(c1cc(C(C)(C)C)c(O)cc1O)Nc1ccccc1-2 (stereo not drawn),115%
15,Cc1cn2c(=O)cc(COC(=O)c3cccc(NC(=O)C(C)Oc4ccccc4)c3)nc2s1 (stereo not drawn),69%
16,Cc1cccc(C(=O)Nc2sc3c(c2C(=O)O)CCCC3)c1,40%
17,S=c1nc[nH]c2c1[nH]c1ccccc12,98%
18,Cc1nc2nc(SCC(=O)NCc3ccccc3)nn2c(C)c1Cc1ccccc1,0% (active)
19,COC(=O)c1sccc1S(=O)(=O)N(CC(=O)NCc1ccc(F)cc1)c1ccc(C)c(C)c1,76%
20,CCOC(=O)c1c(Nc2cc(C)cc(C)c2)nnc(-c2ccccc2)c1-c1ccccc1,38%
21,CC(C)(C)C(=O)Nc1nnc2n1CCS2,77%
